The whole screen tested about 16,000 compounds, of which about 2,600 (16%) were called active. Another 20% or so got no clear call; they are omitted. The list is a sample of the results. A number with no mark means an inactive call. The call rests on the fitted dose curve; in most records, active means well fitted curve in the direction sought with a large enough effect; inconclusive means small, poorly fitted or top-dose-only effect, or effect the other way; inactive means no such curve, though single readings can be large or run the other way.
What follows are compounds tested against Cytochrome P450 2D6 (Homo sapiens) (UniProt P10635) (assay: Cytochrome panel assay with activity outcomes). Settings: recombinant CYP, pro-luciferin dealkylation, luminescence, p450-cyp2d6; series mostly up to 57.1 µM.
Cytochrome P450 2D6 (Homo sapiens), sequence (P10635 whole entry, looked up): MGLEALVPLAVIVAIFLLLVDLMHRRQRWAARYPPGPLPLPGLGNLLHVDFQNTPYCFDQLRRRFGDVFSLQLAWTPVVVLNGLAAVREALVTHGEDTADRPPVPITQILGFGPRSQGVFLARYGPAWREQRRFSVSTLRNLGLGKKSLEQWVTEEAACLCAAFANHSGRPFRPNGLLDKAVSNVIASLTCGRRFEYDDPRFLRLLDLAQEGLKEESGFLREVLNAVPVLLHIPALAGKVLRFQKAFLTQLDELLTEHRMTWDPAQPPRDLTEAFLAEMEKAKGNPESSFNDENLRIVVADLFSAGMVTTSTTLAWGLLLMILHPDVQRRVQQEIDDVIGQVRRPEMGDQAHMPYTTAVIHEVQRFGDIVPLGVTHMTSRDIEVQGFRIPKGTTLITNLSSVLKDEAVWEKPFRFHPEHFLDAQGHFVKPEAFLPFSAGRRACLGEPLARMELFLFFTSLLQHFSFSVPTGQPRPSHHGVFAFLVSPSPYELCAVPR
On the % scale 0 is the no-effect control and ±100 the full control effect.

| Compound | AC50 | activity, negative = inhibition |
| --- | --- | --- |
| Cc1cc(C)c2nc(-c3ccccn3)cc(C(=O)Nc3ccc(S(=O)(=O)Nc4cc(C)on4)cc3)c2c1 | inactive | – |
| COC(=O)[C@H]1C[C@@H]1[C@H](NC(=O)c1cccnc1)c1ccccc1 | inactive | – |
| COc1cccc(Cn2c(=O)c(-c3cn(C)c4ccccc34)nc3cnc(OC)nc32)c1 | inactive | – |
| COc1ccc(-c2nc3ccccc3c(=O)n2N)cc1 | inactive | – |
| COc1cccc(-c2nccc(NC3CCNCC3)n2)c1 | inactive | – |
| Nc1nc(SCc2ccc([N+](=O)[O-])cc2)c2ncn([C@@H]3O[C@@H](CO)[C@@H](O)[C@H]3O)c2n1 | inactive | – |
| CC(=O)Nc1ccc(S(=O)(=O)N=S(C)C)cc1 | inactive | – |
| CCOC(=O)N/N=C1/C[C@@H](O)[C@@H](O)[C@@H]2[C@@H]3C(=O)N(C(C)(C)C)C(=O)[C@H]3CC[C@@H]12 | – | -10.6% [at 11.4 µM] |
| CC[N+](CC)(CC)CC[C@](O)(c1ccccc1)C1CCCCC1 | 0.02 µM (active) | – |
| COc1ccc2c(Cl)c(C(=O)NCCCn3ccnc3)sc2c1Cl | 0.631 µM (active) | – |
| CC(=O)Nc1ccnc(-c2cccnc2)n1 | inactive | – |
| COc1ccccc1NC(=O)c1ccc(-n2cccn2)nc1 | 7.94 µM (active) | – |
| COc1cc(C(=O)Nc2cc(C(F)(F)F)ccc2Cl)cc(OC)c1OC | inactive | – |
| OC[C@@H]1O[C@@H](n2cnc3c(NC4CCCC4)ncnc32)[C@H](O)[C@H]1O | inactive | – |
| c1nc(NCCN2CCOCC2)c2cc(-c3ccoc3)ccc2n1 | 2 µM (active) | – |
| Cc1[nH]c(N)nc(=S)c1CCC(=O)O | – | 5.35% [at 11.4 µM] |
| CC(C)(Oc1ccc([C@@H]2CC2(Cl)Cl)cc1)C(=O)O | inactive | – |
| Cc1ccccc1OCC(=O)N/N=C1\CCOc2c(C)cccc21 | inactive | – |
| c1ccc2c(c1)-c1nc3ccccc3cc1[C@H]2N1CCOCC1 | – | -4.83% [at 11.4 µM] |
| NC(=O)NC(=O)[C@H]1CCCC[C@@H]1C(=O)O | – | -4.03% [at 11.4 µM] |
| Nc1ncnc2c1ncn2CCCCC(=O)O | – | -3.98% [at 11.4 µM] |

| Compound | AC50 | activity, negative = inhibition |
| --- | --- | --- |
| Cc1ccc(S(=O)(=O)N[C@H]2COC(=O)C/C=C\[C@@H](C)[C@H](NS(=O)(=O)c3ccc(C)cc3)COC(=O)C/C=C\[C@H]2C)cc1 | – | 4.7% [at 11.4 µM] |
| Cc1ccc(-c2nc3ccccc3s2)cc1NC(=O)c1cc(-n2cnnc2)ccc1Cl | inactive | – |
| c1ccc2nc(C3=NCCN3)cnc2c1 | inactive | – |
| CC1CCN(c2ccc(NC(=S)NC(=O)c3ccco3)cc2)CC1 | inactive | – |
| Cc1cccc(NC2(C(F)(F)F)N=C(c3ccccc3)NC2=O)n1 (configuration not stated) | inactive | – |
| COc1cccc(-c2nccc(-n3ccnc3)n2)c1 | 7.94 µM (active) | – |
| CC(=O)O[C@]1(C(C)=O)CC[C@@H]2[C@@H]3C=C(Cl)C4=CC(=O)[C@H]5C[C@@H]5[C@]4(C)[C@H]3CC[C@]21C | inactive | – |
| COC(=O)[C@@]1(Cc2ccc(F)cc2)[C@H]2c3cc(C(=O)N(C)C)n(Cc4c(CO)[nH]cc(C)c4=O)c3C[C@H]2CN1C(=O)c1ccccc1 | 15.8 µM (active) | – |
| Cc1ccc(-c2nnc(C)c(N3CC(C)OC(C)C3)n2)cc1 (configuration not stated) | inactive | – |
| O=C(O)CC[C@@H](NC(=O)c1ccccc1C(=O)O)C(=O)O | inactive | – |
| CCNc1ncc2nc(C)c(=O)n(Cc3cccs3)c2n1 | inactive | – |
| CC(C)(C)C(=O)OCOC(=O)[C@@H]1N2C(=O)[C@@H](NC(=O)[C@H](N)c3ccccc3)[C@H]2SC1(C)C | – | -5.86% [at 25.6 µM] |
| O=C(c1cccs1)N1CCN(C(=O)C(c2ccccc2)c2ccccc2)CC1 | 10 µM (active) | – |
| COc1ccc(C(=O)N2CCC[C@@]3(CCN(C(=O)Nc4ccccc4)C3)C2)cc1 | inactive | – |
| Cc1ccccc1-c1cc(C(=O)Nc2nc3c(s2)CCCC3)c2ccccc2n1 | inactive | – |
| Cc1cc2c(=O)[nH]c(N)nc2nc1C | – | 14.7% [at 11.4 µM] |
| CNCCCCCCCCSc1nc(C(C)C)ccc1C(=O)c1cccs1 | 0.00631 µM (active) | – |
| CC(=O)c1cc(C)ccc1OC(=O)CCN1C(=O)C2C3c4ccccc4C(c4ccccc43)C2C1=O (configuration not stated) | inactive | – |
| CCOC(=O)c1c(-c2ccccc2)nc2ccccn12 | inactive | – |
| NCCSCCC(=O)O | – | -2.86% [at 11.4 µM] |
| N#Cc1c(-c2ccccc2)cc(C2CC2)nc1SCC(=O)c1cccs1 | inactive | – |

| Compound | AC50 | activity, negative = inhibition |
| --- | --- | --- |
| N#CC(c1ccc(Cl)cc1)(c1ncc(C(F)(F)F)cc1Cl)N1CCOCC1 (configuration not stated) | inactive | – |
| COc1ccc(C(=O)c2c[nH]c(C(=O)NCc3cccs3)c2)cc1 | inactive | – |
| COCCn1c(=O)cnc2cnc(Nc3ccccc3)nc21 | inactive | – |
| Fc1ccc(Nc2nc(-c3ccoc3)nc3ccccc23)cc1 | inactive | – |
| O=C(CCc1ccccc1)NNC(=S)NC(=O)c1ccccc1 | inactive | – |
| Oc1[nH]c2ccccc2c1N=Nc1ccc(C(F)(F)F)cn1 | inactive | – |
| Nc1ccc(N=Nc2c(S(=O)(=O)O)cc3ccccc3c2S(=O)(=O)O)cc1 | – | 8.88% [at 11.4 µM] |
| CCC/C=C(\CCC)C(NC(=O)Oc1ccc(F)cc1)c1ccc(C(=O)OC)cc1 (configuration not stated) | inactive | – |
| CC(C)(CO)Cc1cc(C(C)(C)C)c(O)c(C(C)(C)C)c1 | inactive | – |
| N[C@@H](CO)C(=O)O | inactive | – |
| CN1CCN(c2ncc3nc(CCc4ccccc4)c(=O)n(Cc4ccc(F)cc4)c3n2)CC1 | inactive | – |
| CC(Oc1ccccc1)c1ccnn1S(=O)(=O)c1ccccc1 (configuration not stated) | inactive | – |
| COc1cc(/C=C2/C(=N)N3C=CSC3=NC2=O)ccc1OCCCOc1ccccc1C | inactive | – |
| COCCCNC(=O)/C=C/c1ccc(Cl)cc1 | inactive | – |
| CN1CCN(c2ncc3ncc(=O)n(C[C@H]4CCCO4)c3n2)CC1 | inactive | – |
| CCC(CC)c1nnc(NC(=O)c2cccc(S(=O)(=O)N3CCc4ccccc43)c2)s1 | inactive | – |
| C[C@@H](C(=O)Nc1ccc2ccccc2c1)[C@@H]1C[C@@]1(C)[C@@H](NC(=O)c1ccncc1Cl)c1ccccc1 | 12.6 µM (active) | – |
| Cc1noc(C)c1-c1nc(N2CCOCC2)c2ccccc2n1 | inactive | – |
| COc1ccc(OC)c(C2N(c3cc(C)on3)C(=O)C3CCCN32)c1 (configuration not stated) | inactive | – |
| NNS(=O)(=O)c1cc(C(=O)O)cc(C(=O)O)c1 | – | 5.99% [at 11.4 µM] |
